Measurements taken from PubChem BioAssay (NCATS).
Values without a mark were called inactive. Records with an inconclusive call do not appear. Entries that show only a call come without a potency. Calls of active or inactive are those of the source. Unless noted, the call rests on the fitted dose curve; in most records, active means well fitted curve in the direction sought with a large enough effect; inconclusive means small, poorly fitted or top-dose-only effect, or another doubt; inactive means no such curve, though single readings can be large; an effect the other way counts as inactive or inconclusive.

Tests used:
[1] = biological target: Cytochrome P450 1A2 (Homo sapiens) (UniProt P05177); experiment: p450-cyp1a2 (AID 410; calls by dose curve; further: potency means the concentration at half of the fitted maximal effect)
Cytochrome P450 1A2 (Homo sapiens), sequence (P05177 whole entry, looked up): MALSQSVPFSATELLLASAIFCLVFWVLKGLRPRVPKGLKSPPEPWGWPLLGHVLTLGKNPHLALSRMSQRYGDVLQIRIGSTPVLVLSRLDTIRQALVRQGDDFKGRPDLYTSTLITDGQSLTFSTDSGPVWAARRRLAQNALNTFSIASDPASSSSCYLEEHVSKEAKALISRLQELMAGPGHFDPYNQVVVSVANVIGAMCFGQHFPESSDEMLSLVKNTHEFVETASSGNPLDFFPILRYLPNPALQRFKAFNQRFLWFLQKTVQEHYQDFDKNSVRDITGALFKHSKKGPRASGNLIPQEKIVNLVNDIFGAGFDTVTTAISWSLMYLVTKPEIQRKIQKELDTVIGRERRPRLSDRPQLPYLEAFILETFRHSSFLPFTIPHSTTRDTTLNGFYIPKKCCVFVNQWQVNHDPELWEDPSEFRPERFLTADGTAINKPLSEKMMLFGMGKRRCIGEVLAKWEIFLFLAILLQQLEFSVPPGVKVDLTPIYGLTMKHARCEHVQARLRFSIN
How it was run: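 Human CYP1A2 (20nM) demethylated Luciferin-ME at its Km (100uM) in 100mM KPO4. After 10 min compound preincubation, NADPH regeneration ran the reaction 60 min at room temperature. Luciferin was read by luminescence, normalized to 57 uM furafylline.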

[2] = biological target: Glucocorticoid receptor (Homo sapiens) (UniProt P04150); experiment: GR-GFP Redistribution (AID 450;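 active means compounds whose dose series gives a full or clear partial fitted curve of increased nuclear translocation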; further: potency means the concentration at half of the fitted maximal effect); settings: U2OS GR-GFP nuclear translocation, laser cytometry, 2 h
Glucocorticoid receptor (Homo sapiens), sequence (P04150 whole entry, looked up, the tested form may be a part): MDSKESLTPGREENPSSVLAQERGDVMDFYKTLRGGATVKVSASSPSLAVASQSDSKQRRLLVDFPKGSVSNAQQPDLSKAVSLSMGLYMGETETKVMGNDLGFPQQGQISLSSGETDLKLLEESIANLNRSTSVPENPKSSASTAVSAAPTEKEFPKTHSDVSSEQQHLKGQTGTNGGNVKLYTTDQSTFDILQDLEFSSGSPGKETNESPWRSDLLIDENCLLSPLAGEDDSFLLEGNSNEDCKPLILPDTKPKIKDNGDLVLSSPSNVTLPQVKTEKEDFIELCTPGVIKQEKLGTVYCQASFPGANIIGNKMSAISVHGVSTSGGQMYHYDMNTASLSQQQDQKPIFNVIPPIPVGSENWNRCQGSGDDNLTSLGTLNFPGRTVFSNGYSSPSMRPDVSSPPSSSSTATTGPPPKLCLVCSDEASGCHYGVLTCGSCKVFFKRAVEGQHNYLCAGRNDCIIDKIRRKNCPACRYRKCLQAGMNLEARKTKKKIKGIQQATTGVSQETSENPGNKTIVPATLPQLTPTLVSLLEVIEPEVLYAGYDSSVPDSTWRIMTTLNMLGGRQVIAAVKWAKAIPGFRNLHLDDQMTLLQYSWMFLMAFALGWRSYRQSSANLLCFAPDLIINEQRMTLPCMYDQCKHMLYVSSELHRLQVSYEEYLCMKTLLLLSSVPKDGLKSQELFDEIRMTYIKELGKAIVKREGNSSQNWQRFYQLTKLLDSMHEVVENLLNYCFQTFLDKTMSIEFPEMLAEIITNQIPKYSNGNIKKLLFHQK

[3] = biological target: Glucocorticoid receptor (Homo sapiens) (UniProt P04150); experiment: GR-EFC Redistribution (AID 451; calls by dose curve; further: potency means the concentration at half of the fitted maximal effect); settings: CHO-K1 GR-EFC translocation, beta-gal luminescence, 2 h
How it was run: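 CHO-K1 cells stably expressing nuclear-localized β-gal enzyme acceptor and GR fused C-terminally to the enzyme donor fragment; ligand-driven nuclear translocation restores β-gal by complementation. Compounds titrated up to 46 uM final, 2 h at 37 °C; luminescence read.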

[4] = biological target: 3',5'-cyclic-AMP phosphodiesterase 4B (Homo sapiens) (UniProt Q07343); experiment: qHTS Assay for Inhibitors of PDE-IV (AID 607; active means well fitted activation curve with a large enough effect in the main read-out, with a control signal flat, not every such curve was filed as active)
3',5'-cyclic-AMP phosphodiesterase 4B (Homo sapiens), sequence (Q07343 whole entry, looked up): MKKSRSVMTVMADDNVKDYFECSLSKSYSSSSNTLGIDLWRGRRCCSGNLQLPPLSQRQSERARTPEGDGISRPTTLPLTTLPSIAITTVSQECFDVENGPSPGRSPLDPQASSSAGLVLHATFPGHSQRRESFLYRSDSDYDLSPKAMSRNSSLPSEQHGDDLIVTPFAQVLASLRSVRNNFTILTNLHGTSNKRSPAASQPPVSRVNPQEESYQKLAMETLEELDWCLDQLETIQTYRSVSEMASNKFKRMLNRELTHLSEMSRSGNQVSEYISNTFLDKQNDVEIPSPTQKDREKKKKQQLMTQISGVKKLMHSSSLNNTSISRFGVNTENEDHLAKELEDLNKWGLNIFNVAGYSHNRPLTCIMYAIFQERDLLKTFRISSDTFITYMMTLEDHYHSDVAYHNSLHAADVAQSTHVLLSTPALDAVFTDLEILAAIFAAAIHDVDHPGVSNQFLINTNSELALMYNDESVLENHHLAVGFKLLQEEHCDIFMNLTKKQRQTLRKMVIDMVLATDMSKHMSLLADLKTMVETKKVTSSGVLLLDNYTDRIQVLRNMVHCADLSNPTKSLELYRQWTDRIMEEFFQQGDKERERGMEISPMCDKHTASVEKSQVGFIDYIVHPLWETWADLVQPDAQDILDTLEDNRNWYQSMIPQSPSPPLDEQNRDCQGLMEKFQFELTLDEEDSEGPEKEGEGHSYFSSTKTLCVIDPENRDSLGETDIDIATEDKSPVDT
How it was run: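 The readout is membrane depolarisation from a cAMP-sensing CNG channel, detected with a potential dye at ex 535/em 590. Cells were HEK293-derived (endogenous PDE-IV) at 1000 cells/well, titrated up to 22.9 uM final.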

[5] = biological target: Cytochrome P450 3A4 (Homo sapiens) (UniProt P08684); experiment: qHTS Assay for Activators of Cytochrome P450 3A4 (AID 885); further: nearly all actives have a fitted effect of over 65% in size
Cytochrome P450 3A4 (Homo sapiens), sequence (P08684 whole entry, looked up): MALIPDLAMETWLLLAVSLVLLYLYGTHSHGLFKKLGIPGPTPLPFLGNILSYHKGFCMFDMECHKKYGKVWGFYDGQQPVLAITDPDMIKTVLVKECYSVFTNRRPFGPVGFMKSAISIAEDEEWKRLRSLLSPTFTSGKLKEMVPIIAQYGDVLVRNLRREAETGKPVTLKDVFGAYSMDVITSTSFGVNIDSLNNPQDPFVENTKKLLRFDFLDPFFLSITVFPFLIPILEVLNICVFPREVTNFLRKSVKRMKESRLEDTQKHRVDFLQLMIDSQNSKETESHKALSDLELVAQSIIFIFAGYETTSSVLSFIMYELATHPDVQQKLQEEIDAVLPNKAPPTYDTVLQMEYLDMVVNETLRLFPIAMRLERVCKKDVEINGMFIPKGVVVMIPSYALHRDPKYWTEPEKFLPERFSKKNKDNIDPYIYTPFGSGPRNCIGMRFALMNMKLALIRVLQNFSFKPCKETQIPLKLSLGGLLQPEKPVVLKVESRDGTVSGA
How it was run: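 Steps: enzyme/substrate mix dispensed; compound added, 10 min RT; NADPH regeneration solution added, 60 min RT; luciferin detection buffer stops reaction; 20 min later luminescence measured.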

[6] = biological target: Ubiquitin carboxyl-terminal hydrolase 1 (Homo sapiens) (UniProt O94782); experiment: Inhibitors of USP1/UAF1: Pilot qHTS (AID 504865); further: nearly all actives have a fitted effect of over 35% in size; further: potency means the concentration at half of the fitted maximal effect;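 on activity change, negative = inhibition: rhodamine fluorescence freed from ubiquitin-rhodamine substrate followed over time; top concentration of the series differs between compounds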
Ubiquitin carboxyl-terminal hydrolase 1 (Homo sapiens), sequence (O94782 whole entry, looked up): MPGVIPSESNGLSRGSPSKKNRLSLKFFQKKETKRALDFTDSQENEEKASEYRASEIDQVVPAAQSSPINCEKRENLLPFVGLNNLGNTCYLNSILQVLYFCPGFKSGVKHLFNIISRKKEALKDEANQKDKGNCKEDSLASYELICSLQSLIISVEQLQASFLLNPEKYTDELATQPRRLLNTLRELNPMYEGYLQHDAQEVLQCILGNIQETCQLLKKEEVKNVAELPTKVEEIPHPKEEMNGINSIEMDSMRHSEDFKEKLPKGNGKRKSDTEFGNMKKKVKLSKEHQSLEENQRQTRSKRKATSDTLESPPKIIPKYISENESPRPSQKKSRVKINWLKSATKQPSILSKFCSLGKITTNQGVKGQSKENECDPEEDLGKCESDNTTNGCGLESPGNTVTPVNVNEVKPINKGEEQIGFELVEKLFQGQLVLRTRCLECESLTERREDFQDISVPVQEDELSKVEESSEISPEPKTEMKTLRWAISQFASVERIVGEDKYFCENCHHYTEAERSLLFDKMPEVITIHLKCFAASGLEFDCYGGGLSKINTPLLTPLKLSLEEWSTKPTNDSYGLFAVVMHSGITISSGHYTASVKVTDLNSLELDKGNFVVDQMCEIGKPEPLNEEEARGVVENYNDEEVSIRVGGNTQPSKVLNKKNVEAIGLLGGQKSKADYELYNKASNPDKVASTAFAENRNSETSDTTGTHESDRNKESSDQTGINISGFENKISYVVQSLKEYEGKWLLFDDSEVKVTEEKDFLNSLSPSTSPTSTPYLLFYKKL
How it was run: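 Deubiquitinase activity followed as kinetic rhodamine fluorescence release from 150 nM Ub-Rho. 1 nM USP1/UAF1 with compound, after 15 min room-temperature preincubation, in HEPES pH 7.8 buffer containing TCEP, EDTA, BSA and Tween-20.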

[7] = biological target: DNA dC->dU-editing enzyme APOBEC-3G (Homo sapiens) (UniProt Q9HC16); experiment: qHTS for inhibitors of Vif-A3G interactions: Validation (AID 588379)
DNA dC->dU-editing enzyme APOBEC-3G (Homo sapiens), sequence (Q9HC16 whole entry, looked up): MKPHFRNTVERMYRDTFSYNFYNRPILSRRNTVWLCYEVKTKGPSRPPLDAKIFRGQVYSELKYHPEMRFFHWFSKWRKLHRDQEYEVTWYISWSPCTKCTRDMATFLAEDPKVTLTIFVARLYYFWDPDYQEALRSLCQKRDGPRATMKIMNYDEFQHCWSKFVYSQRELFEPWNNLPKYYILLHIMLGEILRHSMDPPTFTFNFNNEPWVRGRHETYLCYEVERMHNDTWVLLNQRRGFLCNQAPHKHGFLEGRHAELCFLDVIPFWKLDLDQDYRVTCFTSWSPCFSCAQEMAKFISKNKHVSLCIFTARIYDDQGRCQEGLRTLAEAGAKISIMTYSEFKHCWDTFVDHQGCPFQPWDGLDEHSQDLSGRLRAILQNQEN
How it was run: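 HeLa cells stably expressing Vif and A3G-eYFP, 700 cells/well, incubated overnight at 37 deg C, then exposed to compound overnight at 37 deg C. Inhibition of Vif-mediated degradation read as increased yellow fluorescence (Ex 488/Em 500-530) by laser-scanning cytometry.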

[8] = test system: Zika virus NS2B-NS3 protease; experiment: Primary screen GU AMC qHTS for Zika virus inhibitors (AID 1347154); further: nearly all actives have a fitted effect of over 70% in size
How it was run: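 Unlinked Zika NS2B hydrophilic domain/NS3 protease domain noncovalent complex (25 nM final) in 10 mM Tris-HCl pH 8.0, 0.01% Tween 20, with AMC peptide substrate. Fluorescence (ex 340, em 450 nm) change over 15 min, room temperature; percent inhibition fitted to 4-parameter Hill equation.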

[9] = Primary qHTS for small molecule stabilizers of the endoplasmic reticulum resident proteome: Secreted ER Calcium Modulated Protein (SERCaMP) assay (AID 1508630)
How it was run: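 GLuc-SERCaMP-expressing SH-SY5Y cells, pretreated 16 h with compound, are challenged with thapsigargin to empty ER calcium stores; after 4 h, coelenterazine is added directly to the medium and luminescence is imaged.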

[10] = biological target: Mitogen-activated protein kinase 10 (Mus musculus) (UniProt Q61831); experiment: JNK3 AlphaScreen Assay (AID 530; active means well fitted curve in either direction with a large enough effect, not every such curve was filed as active;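 further: kinase came from lysate of stimulated human HepG2 cells; signal reports phosphorylation of biotinylated GST-cJun 1-79 at Ser73 with 10 µM ATP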)
How it was run: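 JNK3 came from HepG2 lysates pre-activated with IL-1beta and TNF-alpha and phosphorylated biotinylated GST-cJun (1-79) at 10 uM ATP, pH 7.6, room temperature. Compounds were titrated. AlphaScreen signal used anti-phospho-cJun (Ser73) antibody.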

[11] = NFAT Signaling Pathway (AID 444; active means well fitted curve in either direction with a large enough effect, not every such curve was filed as active;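 further: carbachol stimulus at about its EC50 of 1 µM final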); settings: Jurkat NFAT-bla M1, carbachol, beta-lactamase ratio, 5 h; at 38 µM (top of the series)
How it was run: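 Jurkat cells carrying an NFAT-driven β-lactamase reporter and co-transfected muscarinic M1 receptor were treated with compound plus carbachol (1 uM final, an EC50 level) for 5 h at 37 °C. CCF4 loading followed for 1 h at RT; 460/530 nm ratio gave %activity.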

[12] = Stat Signaling Pathway (AID 446; active means well fitted curve in either direction with a large enough effect, not every such curve was filed as active;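 further: ME-180 cervical cancer cells given 40 pM IL-6 alongside compound; SIE-controlled beta-lactamase reporter measured as 460/530 nm FRET emission ratio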); settings: ME-180 SIE beta-lactamase reporter, IL-6 stimulated, 5 h; at 38 µM (top of the series)
How it was run: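 Screening format detects activators and inhibitors alike: ME-180 SIE-bla cells stimulated at 40 pM IL-6 for 5 hrs with compound, then dual-emission beta-lactamase read at 405 nm excitation.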

[13] = biological target: Guanine nucleotide-binding protein G(i) subunit alpha-1 (Homo sapiens) (UniProt P63096); experiment: qHTS Assay for Inhibitors of RGS12 GoLoco Motif Activity (Green Fluorophore) (AID 879);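 further: negative values mean loss of peptide binding seen as reduced polarization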
How it was run: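 Fluorescence polarization assay: 50 nM Gαi1 with 10 nM FITC-labeled RGS12 GoLoco peptide in 10 mM Tris pH 7.5, 150 mM NaCl, 0.1 mM GDP, 0.05% NP40, 10 min at room temperature with compound.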

[14] = biological target: Cytochrome P450 2C9 (Homo sapiens) (UniProt P11712); experiment: qHTS Assay for Inhibitors and Substrates of Cytochrome P450 2C9 (AID 883); further: nearly all actives have a fitted effect of over 60% in size
Cytochrome P450 2C9 (Homo sapiens), sequence (P11712 whole entry, looked up): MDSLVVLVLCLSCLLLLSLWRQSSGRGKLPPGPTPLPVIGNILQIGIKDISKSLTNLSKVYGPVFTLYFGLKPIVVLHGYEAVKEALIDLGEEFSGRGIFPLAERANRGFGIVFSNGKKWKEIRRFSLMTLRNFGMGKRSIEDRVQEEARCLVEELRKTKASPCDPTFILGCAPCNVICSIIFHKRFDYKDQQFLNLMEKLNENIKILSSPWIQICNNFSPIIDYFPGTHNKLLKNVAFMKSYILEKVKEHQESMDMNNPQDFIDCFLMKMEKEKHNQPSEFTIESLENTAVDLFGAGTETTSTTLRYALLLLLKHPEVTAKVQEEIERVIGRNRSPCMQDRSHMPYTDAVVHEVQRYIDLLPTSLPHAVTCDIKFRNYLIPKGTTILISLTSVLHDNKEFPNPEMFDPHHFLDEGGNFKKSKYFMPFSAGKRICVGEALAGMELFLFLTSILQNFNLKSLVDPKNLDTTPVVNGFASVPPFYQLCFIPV
How it was run: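 A luminogenic readout tracked human CYP2C9 (10nM) converting deoxyluciferin (100uM, at KM) in 25mM KPO4 during 60 min at 37C with regenerated NADPH. Values normalized to 57uM sulphaphenazole as complete inhibition.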

[15] = biological target: Cytochrome P450 2C19 (Homo sapiens) (UniProt P33261); experiment: qHTS Assay for Inhibitors and Substrates of Cytochrome P450 2C19 (AID 899); further: nearly all actives have a fitted effect of over 60% in size
How it was run: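 NADPH-dependent conversion of Luciferin-H EGE (10uM, at KM) by 5nM enzyme in 50mM KPO4, 60 min at 37C following 10 min compound preincubation. Stopped with luciferin detection buffer; luminescence read after 20 min.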

[16] = biological target: Pyruvate kinase (Leishmania mexicana) (UniProt Q27686); experiment: qHTS Validation Assay for Inhibitors of Leishmania Mexicana Pyruvate Kinase (AID 945)
How it was run: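 The enzyme is a highly purified E451W mutant of LmPYK used at 0.2 nM. It converts 0.5 mM PEP and 0.1 mM ADP over 1 h at room temperature; product ATP is quantified by luciferase luminescence relative to DMSO controls.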

[17] = biological target: Pyruvate kinase PKM (Homo sapiens) (UniProt P14618); experiment: qHTS Assay for Activators of Human Muscle Pyruvate Kinase (AID 954; active means well fitted curve in the direction sought with a large enough effect, not every such curve was filed as active)
Pyruvate kinase PKM (Homo sapiens), sequence (P14618 whole entry, looked up): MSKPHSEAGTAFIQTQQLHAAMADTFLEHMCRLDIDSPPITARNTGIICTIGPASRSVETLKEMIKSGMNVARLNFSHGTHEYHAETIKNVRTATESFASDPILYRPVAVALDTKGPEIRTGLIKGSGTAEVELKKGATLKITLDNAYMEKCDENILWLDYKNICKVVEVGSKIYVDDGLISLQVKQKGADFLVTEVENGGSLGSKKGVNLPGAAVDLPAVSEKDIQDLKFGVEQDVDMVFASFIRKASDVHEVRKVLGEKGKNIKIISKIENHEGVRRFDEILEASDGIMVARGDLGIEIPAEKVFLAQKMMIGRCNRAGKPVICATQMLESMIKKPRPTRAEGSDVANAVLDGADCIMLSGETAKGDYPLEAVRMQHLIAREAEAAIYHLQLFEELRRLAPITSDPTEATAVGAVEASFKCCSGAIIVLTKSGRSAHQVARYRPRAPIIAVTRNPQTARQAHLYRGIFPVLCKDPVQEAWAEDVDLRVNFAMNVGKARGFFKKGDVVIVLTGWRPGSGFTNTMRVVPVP
How it was run: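 Reaction: 0.1 nM purified PKM2 with 0.5 mM phosphoenolpyruvate and 0.1 mM ADP, room temperature, 1 h. Readout: luciferase-based ATP luminescence after stop reagent. Activators judged against a 0.3 nM enzyme column.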

[18] = biological target: Alpha-galactosidase A (Homo sapiens) (UniProt P06280); experiment: Counterscreen for Glucocerebrosidase Inhibitors: qHTS Assay for Human alpha-Galactosidase at pH 4.5 (AID 992)
How it was run: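 Concentration-response curves (0.7 nM to 77 uM final) were modeled with the Hill equation to give AC50. Reactions: 2 nM enzyme, 80 uM fluorogenic alpha-galactoside, pH 4.5 citric acid buffer, 20 min, room temperature.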

[19] = biological target: alpha-glucosidase (Oryza sativa, rice) (UniProt Q653V4); experiment: Counterscreen for Glucocerebrosidase Inhibitors: qHTS Assay for Rice alpha-Glucosidase at pH 5.0 (AID 997)
How it was run: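 Rice alpha-glucosidase (4 nM final) with 400 uM 4-methylumbelliferyl-alpha-D-glucopyranoside in citrate buffer pH 5.0, 20 min at room temperature, stopped at pH 10; fluorescence 365/440 nm, compounds 0.7 nM–77 uM, AC50 from Hill fits.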

With `CC1(C)C(=O)NC2=C1C(=O)C(=O)c1ccccc12` the Potency [1] was 3.16 µM (active), the Potency [2] was over 46 µM and the Potency [3] was over 46 µM. The Potency [4] was “inactive”, the Potency [5] was “inactive” and the Potency [6] was 0.891 µM (active). The Potency [7] was “inactive”, the Potency [8] was “inactive” and the Potency [9] was “inactive”.
In the case of `O=C(c1c(O)c2ccc(Cl)cc2[nH]c1=O)C1CC1`, the Potency [1] is reported as 0.0794 µM (active), the Potency [2] is reported as over 46 µM and the Potency [3] is reported as over 46 µM. The Potency [10] was “inactive”, the Potency [4] was “inactive” and the Potency [5] was “inactive”. For the same compound, the Potency [6] was “inactive”, the Potency [7] was “inactive” and the Potency [8] was “inactive”. The Potency [9] was “inactive”.
With `Nc1nc(NCCc2ccc(O)cc2)nc2nc(-c3ccco3)nn12` the Potency [1] was 31.6 µM (active), the Potency [2] was over 46 µM and the Potency [3] was over 46 µM. The Potency [4] was “inactive”, the Potency [5] was “inactive” and the Potency [6] was “inactive”. For the same compound, the Potency [7] was “inactive”, the Potency [8] was “inactive” and the Potency [9] was “inactive”.
With `O=C(O)[C@H]1CCCNC1` the Potency [1] was “inactive”, the activity change, negative = inhibition [11] was 2.68% and the activity, negative = inhibition [12] was -8.68%. For the same compound, the Potency [2] was over 46 µM, the Potency [3] was over 46 µM and the Potency [10] was “inactive”. For the same compound, the Potency [4] was “inactive”, the outcome [13] was “inactive” and the Potency [14] was “inactive”. The Potency [15] was “inactive”, the Potency [16] was “inactive” and the outcome [17] was “inactive”. For the same compound, the outcome [18] was “inactive”, the outcome [19] was “inactive” and the Potency [7] was “inactive”. For the same compound, the Potency [8] was “inactive” and the Potency [9] was “inactive”.
For `C[C@](O)(C(=O)Nc1ccc(S(=O)(=O)c2ccccc2)cc1)C(F)(F)F`, the Potency [1] was 39.8 µM (active), the Potency [2] was over 46 µM and the Potency [3] was over 46 µM. The Potency [10] was “inactive”, the Potency [5] was “inactive” and the Potency [6] was “inactive”. For the same compound, the Potency [7] was “inactive”, the Potency [8] was “inactive” and the Potency [9] was “inactive”.
For `N[C@H](Cc1ccc(Cl)cc1)C(=O)O`, the Potency [1] was 31.6 µM (active), the activity change, negative = inhibition [11] was 7.18% and the activity, negative = inhibition [12] was -4.9%. The Potency [2] was over 46 µM, the Potency [3] was over 46 µM and the Potency [10] was “inactive”. The outcome [13] was “inactive”, the Potency [14] was “inactive” and the Potency [5] was “inactive”. For the same compound, the Potency [15] was “inactive”, the Potency [16] was “inactive” and the outcome [17] was “inactive”. The outcome [18] was “inactive”, the outcome [19] was “inactive” and the Potency [7] was “inactive”. For the same compound, the Potency [8] was “inactive” and the Potency [9] was “inactive”.
In the case of `O[C@H](CCCN1CCN(c2ncc(F)cn2)CC1)c1ccc(F)cc1`, the Potency [1] is reported as 31.6 µM (active), the Potency [2] is reported as over 46 µM and the Potency [3] is reported as over 46 µM. The Potency [10] was “inactive”, the Potency [4] was “inactive” and the Potency [6] was “inactive”. The Potency [7] was “inactive”, the Potency [8] was “inactive” and the Potency [9] was “inactive”.
`OCc1cc([C@@H](O)CNCCCCCCOCCCCc2ccccc2)ccc1O` showed an activity change, negative = inhibition [11] of -1.3%, an activity, negative = inhibition [12] of -26.7% and a Potency [2] of over 46 µM. The Potency [3] was over 46 µM, the Potency [10] was “inactive” and the Potency [4] was “inactive”. For the same compound, the Potency [7] was “inactive”, the Potency [8] was “inactive” and the Potency [9] was “inactive”.
For `CCCCCCc1c(C[C@H](N)C(=O)O)o[nH]c1=O`, the Potency [1] was 31.6 µM (active), the Potency [2] was over 46 µM and the Potency [3] was over 46 µM. The Potency [10] was “inactive”, the Potency [4] was “inactive” and the Potency [6] was “inactive”. The Potency [7] was “inactive”, the Potency [8] was “inactive” and the Potency [9] was “inactive”.
